# Data reported in PubChem BioAssay AID1117361 (Southern Research Institute, 2015).
# Hit rate of the full screen: of about 3,600 compounds, about 900 (25%) were called active. Only a sample is shown. Potency and affinity values are given separately. Values without a mark were called inactive. How the calls were made is not given here.
# Target: Protein Tat (Human immunodeficiency virus type 1 group M subtype B (isolate HXB2)) (UniProt P04608)
# Assay: inhibitors of Tat binding to TAR RNA, dose response, counter-screen for Vif-APOBEC3G degradation inhibitor project, biochemical, fluorescence polarization, FAM-labeled TAR RNA (AID 1117361)
# Conditions: outcome: dose series up to 100 µM unless noted; series mostly up to 100 µM; inhibition: at the top concentration
Compound,outcome,inhibition
CCCc1nc(SCC(=O)N2CCCc3ccccc32)c2c(=O)n(C)c(=O)n(C)c2n1,inactive,
O=C(NC(Cc1ccccc1)c1nc2ccccc2[nH]1)c1cccc([N+](=O)[O-])c1 (stereo not given),inactive,
CCOC(=O)C1=C(C)N=c2s/c(=C/c3ccco3)c(=O)n2C1c1cccc(OC)c1 (stereo not given),,1.65%
CCOC(=O)C1=C(C)NC(C)=C(C(=O)OCC)C1c1cn(-c2ccccc2)nc1-c1ccco1,,25%
O=C(CN1c2ccccc2Sc2ccccc21)NNC(=S)Nc1ccc(Cl)cc1Cl,,1.35%
CCCn1nc(NC(=O)c2cccs2)c2cc3ccccc3nc21,,16.2%
CC1=C(SCc2ccccc2)C(=O)c2ccccc2C1=O,inactive,
CCCCNC(=O)c1onc(CSc2ccc(C(C)C)cc2)c1C(=O)O,,0.68%
COc1ccc(CCN(C)C(=O)COC(=O)/C=C/c2ccc(C)o2)cc1OC,,8.35%
Cn1nc(C(F)(F)F)c(C#N)c1N1CCN(c2ccc(F)cc2)CC1,,6.08%
Cn1cc(/C=C/C(=O)N2CCCC(C(=O)c3cccc(C(F)(F)F)c3)C2)cn1 (stereo not given),,6.6%
CCOC(=O)C1Nc2ccc(Br)cc2C2C=CCC12 (stereo not given),,5.68%
CC(C)Cc1nc2oc3c(NCC(C)O)ncnc3c2c2c1CCCC2 (stereo not given),inactive,
O=C(NC1CCCCC1)C(c1ccc(F)cc1)N(C(=O)Cc1ccsc1)c1ccc(F)cc1 (stereo not given),,0.68%
O=C1C(O)CC2c3ccccc3CC3(CCCC3)N12 (stereo not given),,16.2%
Cc1ccc2c(c1)NC(=O)c1cc([N+](=O)[O-])ccc1O2,,6.6%
CCCCn1c(NCc2ccccc2NS(=O)(=O)c2ccc(C)cc2)nc2ccccc21,,4.73%
CCOC(=O)C1=C(c2ccccc2)NC(=O)NC1c1cc(Cl)c(O)c(OC)c1 (stereo not given),,0.82%
CCOc1ccc(NC(=O)C(C)SC(N)=O)cc1 (stereo not given),inactive,
CCOc1cc(/C=C2/C(=O)N(c3ccccc3)N=C2C)ccc1OC(=O)c1ccco1,,0.68%
O=C(NC1CCN(C(=S)NCc2ccco2)CC1)C12CC3CC(CC(C3)C1)C2,inactive,
Cc1[nH]nc2c1C(c1cn[nH]c1-c1ccc(F)cc1)C(C#N)=C(N)O2 (stereo not given),,9.46%
COc1ccc2c(c1)O[C@@H](c1ccc3c(c1)OCO3)[C@H](OC(=O)Nc1cc(OC)c(OC)c(OC)c1)C2=O,inactive,
Cn1cc(Br)c(C(=O)NC2CCCCC2)n1,,4.73%
CCOCCCNC(=S)Nc1ccc2nc(N3CCN(CC)CC3)cc(C)c2c1,,7.68%
Cc1nn(Cc2ccc(Cl)cc2Cl)c(C)c1NC(=O)NC12CC3CC(CC(C3)C1)C2,inactive,
Cc1c(C)c2ccc(O[C@@H]3O[C@H](CO)[C@H](O)[C@H](O)[C@H]3O)c(C)c2oc1=O,,6.35%
Cn1c(SCC(=O)NC(c2ccccc2)c2ccccc2)nnc1-c1cccs1,,3.38%

Compound,outcome,inhibition
CC12CCC(C(=O)Nc3ccc(Br)cn3)(OC1=O)C2(C)C (stereo not given),inactive,
CCCC(=O)Nc1ccc(Br)cn1,,4.05%
O=C(Nc1ccccc1F)c1ccc(S(=O)(=O)NCC2CCCO2)cc1 (stereo not given),,4.77%
O=C(Nc1ccc(F)cc1F)c1noc2c1CCC2,inactive,
CC(C)(C)C1CCC(OC(=O)C[N+]2(C)CCCCC2)CC1 (stereo not given),inactive,
COc1ccc(CNC(=O)C2CCCN(S(=O)(=O)c3c(C)nn(C)c3C)C2)cc1 (stereo not given),inactive,
CCCn1c(Sc2nnnn2-c2ccccc2)n[nH]c1=O,inactive,
N#Cc1c(-c2ccccc2)nc2n1CCS2,inactive,
O=C(Nc1nccc(-c2cccs2)n1)c1ccccc1Cl,,7.5%
CCOc1cc(C(=O)Nc2c3c(nn2C(C)(C)C)CS(=O)C3)cc(OCC)c1OCC (stereo not given),,2.05%
O=C(CCCN1C(=O)c2ccccc2C1=O)NCC1CCCO1 (stereo not given),,4.77%
CCOn1c(=O)c(=O)n(OCc2ccccc2)c2ccccc21,inactive,
Oc1ccc(Cl)cc1-c1cc(-c2ccccc2)n[nH]1,,3.38%
O=C(c1ccco1)N1CCN(S(=O)(=O)c2ccc(F)cc2)CC1,,10.1%
CN1CCN(C(=O)/C(=C/c2ccc(F)cc2)NC(=O)c2ccccc2)CC1,,1%
Cc1ccc(S(=O)(=O)Nc2ccc3c(c2)c2c(n3S(=O)(=O)c3ccc(C)cc3)CCCC2=O)cc1,inactive,
CCCNC(=O)c1ccc2c(c1)C1C3CCC(C3)C1C(c1ccccc1)N2 (stereo not given),inactive,
Cc1ccc(S(=O)(=O)NC(CC(C)C)C(=O)N2CCN(C/C=C/c3ccccc3)CC2)cc1 (stereo not given),inactive,
O=C(CNC(=O)c1cccs1)OCC(=O)c1ccc2ccccc2c1,,4.05%
c1ccc(-c2nnc(-c3ccncc3)o2)cc1,,0.68%
O=C(COC(=O)COc1ccc(Cl)cc1Cl)NC1CCCCCC1,,2.47%
O=C(CC1NC(=O)NC1=O)Nc1cccc2ccccc12 (stereo not given),,2.7%
CC(NC(=O)CC1Nc2ccccc2NC1=O)c1ccccc1 (stereo not given),,17.6%
COc1ccc(NC(=O)c2cc3ccccn3n2)cc1,,13.5%
COc1ccc(OC)c(C2NC(=O)NC(C)=C2C(=O)Nc2ccc(C)cc2)c1 (stereo not given),,0.68%
Cc1cccc(C)c1OCCOCCN1CCN(C)CC1,inactive,
CCN(CC)c1ccc(C(=C2C=CC(=[N+](CC)CC)C=C2)c2ccccc2)cc1,inactive,
